# Out of some 48,000 compounds screened, about 13,000 (27%) showed an effect of 50% or more. Some of the results follow.
# Tested on: Wolbachia pipientis
# Assay: Anti-Wolbachia Cell-Based Screen
# Format: functional
# Parameters: scale not given: in the data most compounds retested in dose-response had high values
# Conditions: 5 µM
row,SMILES,Percent Effect [%]
1,O=C(Cc1cccs1)N1C[C@@H]2CC[C@H](C1)N(Cc1ccccn1)C2=O,15.92
2,CC(=O)N1CCO[C@@H]2CN(Cc3cccc(Cl)c3)C[C@@H]2C1.O=C(O)C(F)(F)F,105.7
3,Cc1nc2ncnn2c2ccn(-c3cccnc3O)c(=O)c12,-8.283
4,CC(C)c1ocnc1C(=O)NC1(c2cccc(F)c2)CCOCC1,-15.1
5,CCC(C(=O)NCC1CCN(c2cnn(C)c(=O)c2)CC1)n1cccn1 (centres undefined),4.446
6,CN1CCN(C(=O)[C@H]2C[C@H]3[C@H](CCN3Cc3cccs3)O2)CC1.O=C(O)C(F)(F)F.O=C(O)C(F)(F)F,106.2
7,CNc1nccc(-c2cnc3sc(C)c(C)n3c2=O)n1,88.7
8,COc1ccc(C(=O)N2CC[C@@H]3[C@H](CC2)N(C)CCS3(=O)=O)cc1.O=C(O)C(F)(F)F,3.653
9,COCCNC(=O)CN1CCN(c2nc3cc(C)ccc3o2)CC1,-13.48
10,Cn1ccnc1-c1nccn1-c1cccc(CN2CCCC2)c1,-8.491
11,Cn1nnc2c1CCN(C(=O)CC1CC1)C2COCCN1CCCC1 (centres undefined),-8.962
12,COCC(=O)N1CCCC2(CCN(Cc3cccc(C)n3)C2=O)C1.O=C(O)C(F)(F)F (centres undefined),-15.33
13,COCCOCC(=O)NC(C#N)c1ccccc1C (centres undefined),-6.044
14,Cc1n[nH]c(C2CN(C(=O)c3ccoc3C)CCO2)n1 (centres undefined),-42.67
15,CCN(CCNC(=O)C1CCCN(C(C)=O)C1)c1ccccc1C (centres undefined),2.266
16,CC(=O)N(Cc1ncc(C)o1)C1CCN(Cc2ccncc2Cl)C1 (centres undefined),-1.852
17,CCN(CC)Cc1ccccc1NCc1c(C)noc1C,-28.25
18,Cc1cc(C)c2nc(CN3CCCC(c4cc[nH]n4)C3)cc(O)c2c1 (centres undefined),54.67
19,COCC(O)CN1CCC(=O)N(Cc2ccco2)Cc2ccccc21 (centres undefined),86.65
20,CCC(C)(NCC(=O)NC(C)C)c1nc(C)cs1 (centres undefined),4.424
21,CN1[C@H]2CC[C@@H]1CN(C(=O)c1nnc3n1CCCCC3)CC2,-0.7264
22,CCc1c(C(=O)O)nnn1-c1cc(C)cc(C)c1,90.67
23,CC/C=C(/C)C(=O)NCc1ccnc(OC)c1,-6.401
24,CCNc1ncc(C(=O)NCCc2csc(CSC)n2)cn1,-1.673
25,Cc1nc(CN(C)C(=O)Nc2cccc(COC(C)C)c2)no1,-5.04

row,SMILES,Percent Effect [%]
1,COCc1cnc2n1CCN(C1CCCC1)C2C.O=C(O)C(F)(F)F (centres undefined),11.21
2,Cc1c[nH]c(CN(C)C(C(=O)O)c2c(F)cccc2Cl)n1 (centres undefined),11.8
3,COc1c(C2CCCN2CC(=O)Nc2nc(C)cs2)c(C)nn1C (centres undefined),-2.535
4,Cc1ccc(CN(C)C(=O)c2n[nH]c(N)c2-c2ccccc2)o1,90.65
5,O=S(=O)(NCCN1CC=CC1)c1cncc(Cl)c1,-9.615
6,O=C(Nc1nccs1)NC1CCN(Cc2ccccc2)C1 (centres undefined),-7.508
7,Cn1cc(CNc2ncnc3c2CCN(Cc2ccsc2)CC3)cn1,1.057
8,CC(=O)Nc1nc(C(=O)N2CCCC(c3cc(C)[nH]n3)C2)cs1 (centres undefined),-0.9316
9,CC(C)NC(=O)[C@H]1C[C@@H]2[C@@H](C1)OCCN2Cc1cnn(C)c1.O=C(O)C(F)(F)F,-20.9
10,COCc1ncc(CN(CCN(C)C)Cc2ccc(C)s2)cn1,-7.942
11,CCCN1CCC(c2nc3ccc(-c4cccc(OC)c4)cn3n2)CC1.O=C(O)C(F)(F)F,95.04
12,CC(C)c1nccn1C(C)C(=O)N1CCN(S(C)(=O)=O)CC1 (centres undefined),15.78
13,O=C(c1cccc(F)c1)N(CCCO)S(=O)(=O)c1cccs1,-5.785
14,Cc1ccc(CN2CCC(CNC(=O)Cn3cncn3)CC2)cc1,-4.206
15,CCN1CCC2(CC1)CC(CC(=O)N(C)C)c1ccc(F)cc12 (centres undefined),112.9
16,O=C(CCc1ccc(=O)[nH]n1)N1CCCC(COc2ccc(F)cc2)C1 (centres undefined),-3.616
17,Cl.NCC1CCCCN1C(=O)Cc1cccc(Cl)c1 (centres undefined),-19.94
18,Cc1cc(-n2cccn2)ccc1CN1C[C@@H](CN(C)C)[C@@H](CO)C1,14.35
19,O=C(C1CCOc2ccccc21)N1CCOc2cccc(F)c21 (centres undefined),6.908
20,COCCN1CCC(NC(=O)C2(c3cc(C)cc(C)c3)CC2)CC1,0.6832
21,CCOc1cc(/C=C/c2ncc(C(=O)O)s2)cc(Br)c1O,111.7
22,NC(=O)C(NC(=O)COC1CCCCC1)c1ccccc1 (centres undefined),-9.016
23,C[C@@H]1CN(S(=O)(=O)N2CCCC2)CC[C@@]1(O)C1CCOCC1,-9.489
24,CCNC(=O)Cc1ccc(NC(=O)NC(CC)CC)cc1,3.76
25,Cc1ccc([C@@H]2CN(C(=O)c3ccsc3)C[C@H]2NC(=O)C2CC2)cc1,-0.5207

row,SMILES,Percent Effect [%]
1,Cc1cn2c(CN(C)C(=O)c3cccnc3O)c(C)nc2s1,1.222
2,CC(C)C1CN(S(C)(=O)=O)CCCN1Cc1ccc(F)cc1 (centres undefined),3.687
3,COc1ccc(NC(=O)C2OC(c3cccs3)=NN2C(C)=O)cc1OC (centres undefined),133.2
4,Cc1nn(C)c(N(C)C)c1CNCc1ccnn1C,-14.99
5,CC(=O)N1CCC2(CC1)CN(C)C(=O)C[C@H]2C(F)(F)F.Cl,-12.08
6,CC(NCC1CCS(=O)(=O)CC1)c1cccc(OC(F)F)c1 (centres undefined),6.07
7,Cc1nc2n(n1)CC(NCC(=O)NCCCOC(C)C)CC2 (centres undefined),-9.274
8,O=C(CCCn1cncn1)NC1CCc2nccn2C1 (centres undefined),92.38
9,Cc1nc(NCCc2ccc(Cl)cc2)cc(C(=O)N2CCOCC2)n1,8.895
10,COCC(=O)NC1CC2(CCN(CCN(C)C)CC2)c2ccccc21 (centres undefined),87.88
11,CCc1nc(CNc2ccc(C(=O)N3CCSCC3)cc2C)no1,92.2
12,CC(C)CNC(=O)CNC(=O)NC(C)COc1ccccc1F (centres undefined),103.7
13,CCn1cc(CN2CCCN(C(=O)c3ccn(C)c(=O)c3)CC2)cn1,-5.674
14,Cc1ncsc1CN1CC[C@H]2OCC[C@@]2(C(=O)N(C)C)C1,3.882
15,COc1cc2c(cc1-c1nc3c(cnn3C(C)C3CC3)[nH]1)OCO2 (centres undefined),-2.531
16,Cc1cccnc1NCCNC(=O)[C@H]1CNC[C@@H](C(=O)N2CCCC2)C1,2.912
17,Cc1cnn(C2CN(CC(=O)N(C)Cc3ccc(C)o3)C2)c1,-130.6
18,CC(C)n1c2ccccc2c2c1cc(C(=O)N(C)C)n2C(=O)N(C)C,90.72
19,CCOc1ccc(CC(=O)Nc2cnccc2SCCCO)cc1,9.652
20,CC(=O)NCCNC(=O)CNC1CCCN(c2ccc(C)nn2)C1 (centres undefined),88.86
21,Cc1ccc(C(=O)N2C[C@@H]3CC[C@H](C2)N(CC2CCC2)C3)s1,-1.222
22,O=C(c1cccnc1)N1CCc2onc(CN3CCCC3)c2C1,-1.696
23,Cc1cccc(NC2CCN(C(=O)Nc3ccccn3)CC2)n1,83.84
24,Cc1cccc(N2CCN(CCC(=O)NCc3ccc(C)s3)CC2)c1,3.46
25,CC(C)c1nnc(NC(=O)N2CCCC2c2ccncc2)s1 (centres undefined),0.4499

row,SMILES,Percent Effect [%]
1,CN1CC2(CCN(Cc3cccc(C#N)c3)CC2)CC1=O,2.767
2,CN1CCCc2c1nc1c(c2N)CCC1,99.68
3,Cl.c1nc(N2CCOCC2)ncc1-c1cncn1CCCN1CCCCC1,140.4
4,CCCc1n[nH]c(C2CN(C(=O)c3cncnc3C)CCO2)n1 (centres undefined),104.8
5,COCC(=O)N1CCOC(c2ccc(N(C)C)cn2)C1 (centres undefined),108.5
6,COc1cccc(OCc2nnc3n2N=C(C(C)(C)C)CS3)c1,-3.476
7,CC(C)(O)CCc1ccc(C(=O)NCC2CCCOC2)cc1 (centres undefined),-16.45
8,Cc1cccnc1C(=O)N1CCCC(c2[nH]ncc2S(C)(=O)=O)C1 (centres undefined),-6.313
9,Cn1cccc1-c1cc(C(=O)NCCc2nnc(N)s2)[nH]n1,-4.601
10,CC(=O)N1CCC(NC(=O)c2cc(Cl)ccc2O)CC1,5.076
11,Cl.Fc1cccc(CN2CCC(c3cc4ncccc4cn3)CC2)c1F,64.82
12,CC(=O)c1cn(CC(=O)NC(C(=O)O)C(C)C)c2ccccc12 (centres undefined),-3.053
13,O=C(C1CC=CC1)N1CCc2c(COCc3ccncc3)cncc2C1.O=C(O)C(F)(F)F.O=C(O)C(F)(F)F,-4.118
14,Cc1nc(N2CCCC2)nc2c1CCN(Cc1nccn1C)CC2.O=C(O)C(F)(F)F,105.6
15,CCc1[nH]c2c(CNc3cncc(C(=O)N(C)C)n3)cc(F)cc2c1C,-5.745
16,Nc1nnc(CCNc2ncnc3c2CCN(C(=O)C2CC2)C3)s1,-2.758
17,Cc1noc([C@H]2C[C@H]3OCC[C@H]3N(S(=O)(=O)C3CC3)C2)n1,5.212
18,O=C1NCCc2c1sc1ccc(C(=O)N3CC[C@H](CO)[C@H](O)C3)cc21,1.887
19,Cc1cccc(CN2CCN(C(=O)c3cnc(C)[nH]c3=O)CC2)c1,-2.506
20,CCc1c(C)sc(NC(=O)CN2CCOCC2)c1C(=O)OC,123.3
21,CN(Cc1ccccn1)C(=O)c1nn(C)c2c1CCN(CC1CC1)C2.O=C(O)C(F)(F)F.O=C(O)C(F)(F)F.O=C(O)C(F)(F)F,-10.9
22,Cc1ccc(S(=O)(=O)N2CCCC(c3n[nH]cc3C(=O)N(C)C)C2)cc1 (centres undefined),125.7
23,COC(=O)CCN(CC1CCCO1)C(=O)Cc1ccc(OC)c(OC)c1 (centres undefined),2.857
24,Cc1cnc(NC(=O)N2CCCC2)s1,11.08

# — ChEMBL document CHEMBL3988442, “University of Dundee, Small-Polar-MMV Screening Library” (2021)
